An excerpt weighted towards active compounds, which were near 17% of everything screened.
HT1080NT lethal = qHTS for induction of synthetic lethality in tumor cells producing 2HG: qHTS for the HT-1080-NT fibrosarcoma cell line; HT-1080-NT fibrosarcoma viability, CellTiter-Glo ATP luminescence, 48 h; Potency, µM (series often up to 46.1 µM), usual class: cytotoxic; 1.6% of 360,000 active;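 note: NT is the 2HG producing partner of a matched IDH1 knockdown line; nearly all actives have a fitted effect of over 55% in size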
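Read-out is CellTiter-Glo luminescence after 10 minutes at room temperature, following 48 hours' compound treatment of HT-1080-NT cells (750 cells/well, RPMI, 5% FBS, 37 degrees C).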
HT1080 IDH1KD tx = qHTS for induction of synthetic lethality in tumor cells producing 2HG: qHTS for the HT-1080-IDH1KD cell line | Potency, µM (top dose mostly 46.1 µM), usual class: cytotoxic | HT-1080 IDH1 knockdown viability, ATP luminescence, 48 h | 2% of 360,000 active
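Assay cells: HT-1080 with IDH1 knockdown, 750 per well, RPMI/5% FBS. Exposure: 48 h at 37 °C following 2 h pre-incubation. Read: CellTiter-Glo luminescence; fitted concentration-response, curve class assigned.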
DT40 TDP1 no CPT = qHTS for Inhibitors of human tyrosyl-DNA phosphodiesterase 1 (TDP1): qHTS in cells in absence of CPT; DT40 Tdp1-/- hTDP1 cells, no CPT, ATP luminescence, 48 h; Potency, µM (doses to about 46.2 µM), usual class: inhibitors; 15% of 420,000 active; note: nearly all actives have a fitted effect of over 55% in size
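Chicken DT40 Tdp1-/- cells complemented with human TDP1, screened without camptothecin (DMSO vehicle only), 400 cells/well. Compounds pin-transferred, cells incubated at 37 °C for at least 48 hr. Growth read as ATP-dependent luminescence (CellTiter-Glo, 30 min at RT).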
HepG2 viability = qHTS for Inhibitors of TGF-b: Cytotox Counterscreen | HepG2 CAGA-GFP viability, ATP luminescence, 18 h | Potency, µM (doses to about 46.1 µM), actives largely listed as cytotoxic | 0.76% of 410,000 active | AID 588856, 2011
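HepG2 CAGA-GFP cells (1000/well, DMEM with 1% FBS) received compound, then TGF-beta at 500 pg/mL final, and were incubated 18 hours at 37 degrees C. Viability was read by CellTiter-Glo luminescence. Media-only wells were set as complete cell-killing and DMSO as no toxicity.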
TGFb inhibitor = qHTS for Inhibitors of TGF-b | Potency, µM (titrated, usually from 46.1 µM), actives largely listed as inhibitors | HepG2 CAGA-GFP TGF-b/SMAD3 reporter, GFP fluorescence, 18 h; TGF-beta stimulated, 500 pg/mL final | 1.2% of 410,000 active; note: nearly all actives have a fitted effect of over 65% in size
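Smad-responsive CAGA-GFP expression was quantified in HEPG2 cells exposed to compounds and 500 pg/mL final TGF-beta for 18 h at 37 degrees C; unstimulated wells defined full inhibition.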
DT40 TDP1 CPT = qHTS for Inhibitors of human tyrosyl-DNA phosphodiesterase 1 (TDP1): qHTS in cells in presence of CPT. Potency, µM (top dose mostly 46.2 µM), actives largely listed as inhibitors. chicken DT40 Tdp1-/-;hTDP1 cells + 20 nM CPT, ATP luminescence, 48 h. AID 686979, 2013. 12% of 420,000 active; note: nearly all actives have a fitted effect of over 55% in size
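Chicken DT40 Tdp1-/- cells complemented with human TDP1, 400 cells/well, exposed to compounds plus 20 nM camptothecin for at least 48 h at 37 C; viability read as ATP content by CellTiter-Glo luminescence.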
Numbers stand for hits; n = inactive; u = inconclusive; x = no result given; [ ] = another dose, or the depositor's remark. Calls come from the whole dose curve; as a rule, active = well fitted curve in the direction sought with a large enough effect; inconclusive = small, poorly fitted or top-dose-only effect, or another doubt; inactive = no such curve, though single readings can be large; an effect the other way counts as inactive or inconclusive.

SMILES	HT1080NT lethal	HT1080 IDH1KD tx	DT40 TDP1 no CPT	HepG2 viability	TGFb inhibitor	DT40 TDP1 CPT
CC1CN(CC(=O)Nc2ccccc2Sc2ccccc2)CC(C)O1 (stereo unspecified)	n	n	23µM	n	n	23µM
CNS(=O)(=O)c1ccc2nc(NC(=O)c3ccc(N4C(=O)CCC4=O)cc3)sc2c1	n	n	20.6µM	n	n	u
O=C(Nc1ccccc1C(=O)N/N=C/c1ccncc1)c1ccccc1	20.6µM	9.2µM	20.6µM	5.01µM	n	u
Cc1ccc(-n2c(=O)c3cccnc3n2CC(=O)Nc2cc(C)cc(C)c2)cc1	x	x	n	n	u	u
Cn1c(C(c2cc3ccccc3n2C)c2cc3ccccc3n2C)cc2ccccc21	x	x	3.5µM	n	u	5.6µM
Cc1cc(NC(=O)Nc2cccc([N+](=O)[O-])c2)no1	n	n	n	n	n	n
CCOC(=O)C1CCN(C2CCN(C(=O)c3oc4c(C)c(C)ccc4c3C)CC2)CC1	u	n	n	n	u	u
COc1ccc([C@@H]2CC(=O)[C@@H]3CN(S(=O)(=O)c4ccc(C)cc4)[C@H](c4ccccc4)C[C@@H]3N2S(=O)(=O)c2ccccc2)cc1	n	n	n	n	n	n
Cc1cc(F)ccc1NC(=O)Cn1nc(N2CCN(c3ccccc3)CC2)ccc1=O	x	x	n	n	u	n
CCOC(=O)c1cc(-c2ccccc2)n(CCCC(=O)Nc2ccccc2C)c1C	x	x	23µM	n	n	u
CCc1ccccc1NC(=O)C1CCCN(c2cnccn2)C1 (stereo unspecified)	x	x	n	n	n	n
Cc1ccc(CN(C)C(=O)c2cccc(S(=O)(=O)N3CCc4ccccc43)c2)cc1	u	u	21µM	n	n	u
CCN(C(=O)CCS(=O)(=O)c1ccc2c(c1)CCN2C(C)=O)c1cccc(C(F)(F)F)c1	x	x	u	n	n	n
COCCOC(=O)c1c(C)oc2c1cc(NS(=O)(=O)c1ccc(Cl)c(C)c1)c1ccccc12	x	x	23µM	n	u	u
O=C(Nc1cccc(S(=O)(=O)N2CCCCCC2)c1)C1CCC1	n	n	u	n	n	n
COc1c(C)cc(C(=O)C2CCCN(Cc3cccc4nccnc34)C2)cc1C (stereo unspecified)	n	n	16µM	n	u	u
Cc1ccccc1S(=O)(=O)Nc1ncc(C(F)(F)F)cc1Cl	n	n	n	n	n	n
Cc1ccc(OCC(=O)OCC(=O)NC2CCS(=O)(=O)C2)cc1C (stereo unspecified)	n	n	n	n	n	n
CC1CN(S(=O)(=O)c2cccc(C(=O)N(C)C3CCN(C)CC3)c2)CC(C)O1 (stereo unspecified)	n	n	n	n	n	n
O=c1c2c([nH]c3ccccc13)C(=C1CCCC1)CC2	n	n	20.6µM	n	n	23.1µM
Cc1coc2c(C)c3oc(=O)c(CCC(=O)NCCc4ccc(Cl)cc4)c(C)c3cc12	x	x	11.6µM	n	n	u
O=C(CSc1nnc(NC(=O)C2CC2)s1)Nc1ccc(F)cc1F	n	n	n	n	n	n
COc1ccc(/C=N/Nc2nccnc2Cl)cc1	10µM	11µM	21µM	7.9µM	n	9.2µM
COc1ccc(C(CCN(Cc2ccc(OC)c(OC)c2)C(C)=O)C(C)C)cc1 (stereo unspecified)	n	n	u	n	n	18µM
CC(Oc1ccccc1)C(=O)Nc1nnc2n1CCS2 (stereo unspecified)	x	x	n	n	n	n
SMILES	HT1080NT lethal	HT1080 IDH1KD tx	DT40 TDP1 no CPT	HepG2 viability	TGFb inhibitor	DT40 TDP1 CPT
O=C(CCC(=O)N1CCc2ccccc2C1)NCCc1ccc(Cl)cc1	n	n	n	n	n	n
COCCn1c(SCC(=O)Nc2ccc(NC(=O)c3ccco3)c(OC)c2)nc2ccccc2c1=O	u	u	n	n	n	n
CSc1ncccc1C(=O)Nc1cccc(S(=O)(=O)N(C)c2ccccc2)c1	n	n	u	n	n	18µM
C[C@H]1CN([C@@H](C)CO)S(=O)(=O)c2ccc(Br)cc2O[C@H]1CN(C)C(=O)Nc1ccccc1F	n	n	n	n	n	n
O=C(CCN1c2ccccc2Sc2ccccc21)OCc1nnc(-c2ccccc2)o1	n	n	n	n	n	n
Cc1ccc(-n2c(SCc3cccc(F)c3)nc3[nH]ncc3c2=O)cc1C	x	x	21µM	20µM	u	21µM
COc1ccc(S(=O)(=O)N2CCOC2CNC(=O)C(=O)NCCc2c[nH]c3ccccc23)cc1C (stereo unspecified)	n	n	23µM	n	n	23µM
Cc1ccc(S(=O)(=O)Nc2ccc3cn[nH]c3c2)c(C)c1	n[9.24 µM]	n	n	n	n	u
CC1(C)C(C#N)=C(N)OC2=C1C(=O)CCC2	n	n	n	n	n	n
C=CCNc1nc(NCc2ccco2)nc(OCC)n1	n	n	u	n	n	21µM
Cc1ccc(-c2ccc(CN3C(CC(C)C)C(=O)N(Cc4cn(CC5CCCCC5)nn4)CCS3(=O)=O)cc2)cc1 (stereo unspecified)	n	u	16.4µM	n	n	20.6µM
CCOC(=O)c1[nH]c2cc3c(cc2c1NC(=O)CN1CCC(C)CC1)OCO3	n	n	11.2µM	n	u	17.8µM
COc1cc(-c2nc3cccc(C)n3c2Nc2ccc3c(c2)OCCO3)ccc1O	x	x	u	n	n	u
CN(C)c1ccc(/C=C/c2ccnc3ccccc23)cc1[N+](=O)[O-]	x	x	n	n	n	n
CC(=O)Nc1cccc(-c2csc(C(C)(O)c3ccc(F)c(F)c3)n2)c1 (stereo unspecified)	n	n	u	n	n	u
Cc1cc(-c2ccc(S(=O)(=O)Nc3ccc(Br)c(C)c3)s2)on1	x	x	14.6µM	n	12.6µM	23.1µM
O=C(CCN1CCc2ccccc2C1)Nc1ccc(F)cc1	n	n	u	n	n	n
CC(=O)c1ccc(NC(=O)CSc2nc3[nH]c(=O)cc(O)c3s2)cc1	n	n	u	n	n	u
COc1cc(C#N)ccc1OCC(=O)Nc1cccc(S(=O)(=O)N(C)c2ccccc2)c1	n	n	18.4µM	n	n	11.6µM
CC(C)C(NC(=O)COc1ccc2ccccc2c1)C(=O)N/N=C/C=C/c1ccccc1 (stereo unspecified)	n	n	u	n	n	12.6µM
CCCCC/C(=N\NC(=O)CCC(=O)NCc1ccccc1)c1ccccc1	u	u	u	n	n	u
CC(=O)NC1C(=O)N(C)c2ccc(Br)cc21 (stereo unspecified)	n	n	n	n	n	n
O=C(CCC(=O)Nc1cccc(C(F)(F)F)c1)NCC1CCCO1 (stereo unspecified)	n	n	n	n	n	n
COc1ccc(CCNC(=O)c2cc(C)nc3c2c(C)nn3-c2ccc(C)cc2)cc1OC	x	x	u	n	n	u

Screening data from PubChem.
